# Test results published in PubChem BioAssay AID1159580 (chemical genetic matrix, 2015).
# “And” between values parts separate entries of the source, which are not always exact repeats. Equal values may be shown once. Hit rate of the full screen: of about 5,500 compounds, about 2,000 (36%) were called active. Not shown: some 18% with an inconclusive outcome. Cut-off read from the data, not from the text of the source: active = normalized growth mostly below about 0.91 (no sharp cut-off); inconclusive = no clear call, values can overlap the other calls; inactive = mostly above about 0.92. This is one part of the list.
# Experiment: chemical genetic growth profiling, strain panel (AID 1159580);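 note: tested at 20 µM; growth read once vehicle control cultures reached saturation at 30 °C; 1 = growth at the plate median or of vehicle wells; lower values mean less growth of the strain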
# Conditions: S. cerevisiae deletion strains, growth OD
smiles,measurement,setting,value
O=C(OC[C@H]1O[C@H](OC(=O)c2cc(O)c(O)c(OC(=O)c3cc(O)c(O)c(O)c3)c2)[C@H](OC(=O)c2cc(O)c(O)c(OC(=O)c3cc(O)c(O)c(O)c3)c2)[C@@H](OC(=O)c2cc(O)c(O)c(OC(=O)c3cc(O)c(O)c(O)c3)c2)[C@@H]1OC(=O)c1cc(O)c(O)c(OC(=O)c2cc(O)c(O)c(O)c2)c1)c1cc(O)c(O)c(OC(=O)c2cc(O)c(O)c(O)c2)c1,normalized growth,"locus YAL013W, strain DEP1, stronger effect = lower value",0.088 (active)
same,normalized growth,"locus YAL021C, strain ccr4, stronger effect = lower value",0.273 (active)
same,normalized growth,"locus YAL026C, strain drs2, stronger effect = lower value",0.572 (active)
same,normalized growth,"locus YAL030W, strain snc1, stronger effect = lower value",0.889 (active)
same,normalized growth,"locus YBL061C, strain skt5, stronger effect = lower value",0.68 (active)
same,normalized growth,"locus YBR009C, strain hhf1, stronger effect = lower value",0.788 (active)
same,normalized growth,"locus YBR021W, strain FUR4, stronger effect = lower value",0.148 (active)
same,normalized growth,"locus YBR023C, strain chs3, stronger effect = lower value",0.537 (active)
same,normalized growth,"locus YBR171W, strain sec66, stronger effect = lower value",0.931 (inactive)
same,normalized growth,"locus YBR229C, strain ROT2, stronger effect = lower value",0.0601 (active)
same,normalized growth,"locus YBR231C, strain swc5, stronger effect = lower value",0.581 (active)
same,normalized growth,"locus YBR279W, strain paf1, stronger effect = lower value",0.686 (active)
same,normalized growth,"locus YCL011C, strain gbp2, stronger effect = lower value",0.782 (active)
same,normalized growth,"locus YCL016C, strain dcc1, stronger effect = lower value",0.735 (active)
same,normalized growth,"locus YCL029C, strain bik1, stronger effect = lower value",0.0912 (active)
same,normalized growth,"locus YCL061C, strain MRC1, stronger effect = lower value",0.759 (active)
same,normalized growth,"locus YCL069W, strain vba3, stronger effect = lower value",0.8 (active)
same,normalized growth,"locus YCR088W, strain abp1, stronger effect = lower value",0.834 (active)
same,normalized growth,"locus YDL005C, strain med2, stronger effect = lower value",1.02 (inactive)
same,normalized growth,"locus YDL035C, strain GPR1, stronger effect = lower value",0.0826 (active)
same,normalized growth,"locus YDL040C, strain nat1, stronger effect = lower value",0.824 (active)
same,normalized growth,"locus YDL074C, strain BRE1, stronger effect = lower value",0.148 (active)
same,normalized growth,"locus YDL101C, strain DUN1, stronger effect = lower value",0.0829 (active)
same,normalized growth,"locus YDL134C, strain PPH21, stronger effect = lower value",0.0788 (active)
same,normalized growth,"locus YDL185W, strain tfp1, stronger effect = lower value",0.0903 (active)
same,normalized growth,"locus YDL192W, strain arf1, stronger effect = lower value",0.0892 (active)
same,normalized growth,"locus YDR001C, strain nth1, stronger effect = lower value",0.998 (inactive)
same,normalized growth,"locus YDR069C, strain doa4, stronger effect = lower value",0.524 (active)
same,normalized growth,"locus YDR101C, strain arx1, stronger effect = lower value",0.0922 (active)
same,normalized growth,"locus YDR137W, strain rgp1, stronger effect = lower value",0.327 (active)
same,normalized growth,"locus YDR150W, strain NUM1, stronger effect = lower value",0.0891 (active)
same,normalized growth,"locus YDR159W, strain sac3, stronger effect = lower value",0.66 (active)
same,normalized growth,"locus YDR162C, strain NBP2, stronger effect = lower value",0.079 (active)
same,normalized growth,"locus YDR195W, strain ref2",0.839 (active)
same,normalized growth,"locus YDR297W, strain sur2, stronger effect = lower value",0.823 (active)
same,normalized growth,"locus YDR318W, strain mcm21, stronger effect = lower value",0.0987 (active)
same,normalized growth,"locus YDR334W, strain swr1, stronger effect = lower value",0.632 (active)
same,normalized growth,"locus YDR335W, strain msn5, stronger effect = lower value",0.747 (active)
same,normalized growth,"locus YDR388W, stronger effect = lower value",0.0902 (active)
same,normalized growth,"locus YDR392W, strain spt3, stronger effect = lower value",0.742 (inactive)
same,normalized growth,"locus YDR502C, strain sam2, stronger effect = lower value",0.101 (active)
same,normalized growth,"locus YEL003W, strain gim4, stronger effect = lower value",0.748 (active)
same,normalized growth,"locus YEL037C, strain rad23, stronger effect = lower value",0.771 (active)
same,normalized growth,"locus YEL061C, strain CIN8 (second series), stronger effect = lower value",0.926 (inactive)
same,normalized growth,"locus YEL061C, strain CIN8, stronger effect = lower value",0.0806 (active)
same,normalized growth,"locus YER015W, strain faa2, stronger effect = lower value",0.531 (active)
same,normalized growth,"locus YER016W, strain bim1, stronger effect = lower value",0.8 (active)
same,normalized growth,"locus YER110C, stronger effect = lower value",0.111 (active)
same,normalized growth,"locus YER111C, strain swi4, stronger effect = lower value",0.404 (active)
same,normalized growth,"locus YER155C, strain BEM2 (second series), stronger effect = lower value",0.99 (inactive)
same,normalized growth,"locus YER155C, strain BEM2, stronger effect = lower value",0.112 (active)
same,normalized growth,"locus YER167W, strain BCK2, stronger effect = lower value",0.0894 (active)
same,normalized growth,"locus YFR010W, strain ubp6, stronger effect = lower value",0.701 (active)
same,normalized growth,"locus YGL078C, strain dbp3, stronger effect = lower value",0.0891 (active)
same,normalized growth,"locus YGL086W, strain mad1, stronger effect = lower value",0.0871 (active)
same,normalized growth,"locus YGL167C, strain pmr1, stronger effect = lower value",0.724 (active)
same,normalized growth,"locus YGL173C, strain kem1, stronger effect = lower value",0.54 (active)
same,normalized growth,"locus YGL227W, strain vid30, stronger effect = lower value",1 (inactive)
same,normalized growth,"locus YGL240W, strain doc1, stronger effect = lower value",0.979 (inactive)
same,normalized growth,"locus YGL248W, strain PDE1, stronger effect = lower value",0.0713 (active)
same,normalized growth,"locus YGL253W, strain hxk2, stronger effect = lower value",0.796 (active)
same,normalized growth,"locus YGR078C, strain PAC10, stronger effect = lower value",0.084 (active)
same,normalized growth,"locus YGR135W, strain pre9, stronger effect = lower value",0.0994 (active)
same,normalized growth,"locus YGR229C, strain SMI1, stronger effect = lower value",0.102 (active)
same,normalized growth,"locus YGR252W, strain gcn5, stronger effect = lower value",0.231 (active)
same,normalized growth,"locus YHR013C, strain ard1, stronger effect = lower value",0.597 (active)
same,normalized growth,"locus YHR027C, strain rpn1, stronger effect = lower value",0.455 (active)
same,normalized growth,"locus YHR030C, strain SLT2, stronger effect = lower value",0.0838 (active) and 1.05 (inactive)
same,normalized growth,"locus YHR079C, strain IRE1 (second series), stronger effect = lower value",0.0958 (active)
same,normalized growth,"locus YHR079C, strain IRE1, stronger effect = lower value",1.05 (inactive)
same,normalized growth,"locus YHR094C, strain hxt1, stronger effect = lower value",0.0909 (active)
same,normalized growth,"locus YHR129C, strain ARP1, stronger effect = lower value",0.105 (active)
same,normalized growth,"locus YHR142W, strain chs7, stronger effect = lower value",0.535 (active)
same,normalized growth,"locus YHR200W, strain rpn10, stronger effect = lower value",0.0922 (active)
same,normalized growth,"locus YIL066C, strain RNR3, stronger effect = lower value",0.0729 (active)
same,normalized growth,"locus YIL073C, strain SPO22, stronger effect = lower value",0.167 (active)
same,normalized growth,"locus YIL125W, strain kgd1, stronger effect = lower value",0.0846 (active)
same,normalized growth,"locus YIR030C, strain dcg1, stronger effect = lower value",0.0869 (active)
same,normalized growth,"locus YJL092W, strain hpr5, stronger effect = lower value",0.866 (active)
same,normalized growth,"locus YJL095W, strain BCK1 (second series), stronger effect = lower value",0.789 (active)
same,normalized growth,"locus YJL095W, strain BCK1, stronger effect = lower value",0.0975 (active) and 1.03 (inactive)
same,normalized growth,"locus YJL115W, strain asf1, stronger effect = lower value",0.979 (inactive)
same,normalized growth,"locus YJL129C, strain trk1, stronger effect = lower value",0.872 (inactive)
same,normalized growth,"locus YJL134W, strain LCB3, stronger effect = lower value",0.0741 (active)
same,normalized growth,"locus YJL154C, strain vps35, stronger effect = lower value",0.965 (inactive)
same,normalized growth,"locus YJL164C, strain tpk1, stronger effect = lower value",0.781 (active)
same,normalized growth,"locus YJL166W, strain qcr8, stronger effect = lower value",0.839 (active)
same,normalized growth,"locus YJL168C, strain set2, stronger effect = lower value",0.087 (active)
same,normalized growth,"locus YJL187C, strain SWE1 (second series), stronger effect = lower value",0.0725 (active)
same,normalized growth,"locus YJR043C, strain POL32, stronger effect = lower value",0.101 (active)
same,normalized growth,"locus YJR066W, strain TOR1, stronger effect = lower value",0.967 (inactive)
